# Source: PubChem
# Compounds with a hit are over-represented: about 0.24% of the library has one in this group of screens.
# Caspase-1 inhib: qHTS Assay for Allosteric/Competitive Inhibitors of Caspase-1; Caspase-1 enzyme, Ac-WEHD-AFC fluorogenic rate; Potency, µM (doses to about 57.5 µM), for inactives: at the highest dose activity change, negative = inhibition, actives largely listed as inhibitors; hit rate 0.03% among 75,000; AID 900, 2007;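 further: potency means the concentration at half of the fitted maximal effect; plate controls were vehicle for no effect and no substrate for full effect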
# Ub-GFP proteasome: Ubiquitin-GFP Assay; 67,000 tested, under 10 active; Potency, µM (series often up to 45.9 µM), without a hit: at the highest dose activation (GFP accumulation), usual class: activators; Ubiquitin-GFP reporter cells, proteasome inhibition, GFP fluorescence; response scale: untreated = 0%, 10 µM MG-132 = 100%; AID 526, 2006; active means well fitted activation curve with a large enough effect, not every such curve was filed as active; inconclusive means small, poorly fitted or top-dose-only effect, or another doubt; inactive means no such curve, though single readings can be large or run the other way; further: potency means the concentration at half of the fitted maximal effect
#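 U2OS Ub(G76V)-GFP reporter; O/N plating, 0.5% FBS; cpd 46 uM–2.9 nM, 4 h, 37 °C; GFP+ cell count, 488/515 nm; norm. to basal vs 10 uM MG-132; CRC fit.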
# HBB splicing: qHTS Assay for Modulators of Hemoglobin Beta Chain Splicing | Potency, µM (highest dose often 46.1 µM), for the others: at the highest dose activation, hits mostly activators | HBB splicing reporter cell assay, activation; EGFP reporter with mutant IVS2-654 intron; response scale: normalised to 500 nM splice-correcting PNA | hit rate 0.06% among 65,000; further: potency means the concentration at half of the fitted maximal effect; 0% is about no effect
#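 HeLa cells stably expressing EGFP interrupted by mutant beta-globin intron 2 (IVS2-654), 500/well in 2% FCS. Treated with compound for 2 days at 37C. Splicing correction scored as total well GFP intensity (488 nm excitation, 500-520 nm emission); 500 nM antisense PNA served as control.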
# Caspase-7 inhib: qHTS Assay for Allosteric/Competitive Inhibitors of Caspase-7; recombinant caspase-7, Ac-DEVD-AFC fluorescence rate; P55210; Potency, µM (titrated, usually from 57.5 µM), without a hit: at the top dose activity change, negative = inhibition, usual class: inhibitors; hit rate 0.02% among 75,000; active means well fitted inhibition curve with a large enough effect in the main read-out, with a control signal flat, not every such curve was filed as active; inconclusive means small, poorly fitted or top-dose-only effect, or a change in a side signal; further: potency means the concentration at half of the fitted maximal effect; % of control where 0% means no effect
# GFP derepression: qHTS Assay for Epigenetic Modulators | mouse C127i GFP locus derepression, cytometry, 30 h | Potency, µM (doses to about 46.1 µM), without a hit: at the top dose GFP derepression (activation) | hit rate 0.09% among 68,000; further: % of control where 0% means no effect
#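 Read-out is the number of GFP-positive cells, scored as fluorescent objects 20 to 120 um wide, reflecting derepression of a silenced CMV-GFP reporter in murine C127i cells after 30 h compound exposure at 37 C.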
# USP2a inhib: qHTS Assay for Inhibitors of Ubiquitin-specific Protease USP2a | USP2a enzymatic assay, qHTS inhibition | hit rate 0.1% among 60,000 | AID 927, 2007 | Potency, µM (top dose mostly 38.3 µM), for inactives: top-dose activity change, negative = inhibition, hits mostly inhibitors; further: potency means the concentration at half of the fitted maximal effect; nearly all actives have a fitted effect of over 60% in size
#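 Inhibition is measured in a cell-free coupled assay with 20 nM USP2 core, 20 nM Ub-PLA2 and 20 uM NBD C6-HPC, 2.5 h incubation. Activity normalized to NEM control.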
# The depositor's hits bear a star; ? = inconclusive; nt = no result given; [ ] = dose if it differs, or a comment. Unless noted, the call rests on the fitted dose curve; in most records, active means well fitted curve in the direction sought with a large enough effect; inconclusive means small, poorly fitted or top-dose-only effect, or another doubt; inactive means no such curve, though single readings can be large; an effect the other way counts as inactive or inconclusive.
SMILES,Caspase-1 inhib,Ub-GFP proteasome,HBB splicing,Caspase-7 inhib,GFP derepression,USP2a inhib
Cc1ccc(N2C(=O)[C@@H]3[C@H](C2=O)C2c4ccccc4C=CN2[C@@H]3C(=O)c2ccco2)c(C)c1 (some centres not stated),13µM*,nt,0%[0.369 µM],?,4%,35%
Cc1ccc(S(=O)(=O)N(CC(=O)O)c2ccc(Cl)cc2)cc1,-2%,nt,nt,0%,nt,nt
Nc1ccc2c3c(cccc13)CC2,nt,nt,nt,nt,13µM*,nt
COc1cc(/C=C/C(=O)/C=C(O)/C=C/c2ccc(O)c(OC)c2)ccc1O,?,nt,nt,-25%,nt,10µM*
CN(C)C(=O)CSc1cccc2cccnc12,-1%,-3%,-1%,-1%,?,4%
COc1cccc(Nc2ncc3nc(-c4cccs4)c(=O)n(Cc4cccs4)c3n2)c1,nt,2%,13µM*,?,0%[9.22 µM],182%
Oc1ccc(CN2CCN(Cc3ccccc3)CC2)c2cccnc12,-1%,-3%,nt,0%,?,148%
Cc1ccc(C)c(NS(=O)(=O)c2cc(C(=O)O)ccc2Cl)c1,-2%,nt,nt,-1%,nt,nt
COc1ccc(-c2c(O)c3c(OC)c4c(cc3oc2=O)OC(C)(C)C=C4)cc1,4%,nt,nt,0%,nt,10µM*
NS(=O)(=O)c1ccc(N=Nc2nc3[nH]cnc(=S)c3[nH]2)cc1,-1%[11.5 µM],0%[9.17 µM],4µM*,3%[11.5 µM],-3%[9.22 µM],nt
C=C1C[C@@]23C[C@]1(O)CC[C@@H]2[C@]12C=C[C@@H](O)[C@@](C)(C(=O)O1)[C@@H]2[C@@H]3C(=O)O,nt,1%,nt,nt,-5%[9.22 µM],nt
Cc1ccc(C[C@H](Cc2nc3ccccc3[nH]2)c2nc3ccccc3[nH]2)cc1,nt,-1%,nt,nt,0%[9.22 µM],nt
O=C1c2ccc(O)c(O)c2C(=O)c2c(O)ccc(O)c21,-3%,nt,nt,-23%,nt,4µM*
CCN(CC)c1ccc2cc(C(=O)Nc3ccccn3)c(=O)oc2c1,nt,nt,nt,nt,-3%[20.6 µM],nt
Cc1coc(NC(=O)CSc2nc(-c3ccncc3)cc(C(F)(F)F)c2C#N)n1,-6%,-2%,nt,-3%,10µM*,6%
CCN(CC)CCCC(C)NC(=O)c1ccc(-n2c(=O)c(=O)[nH]c3ccccc32)cc1 (configuration not stated),0%,nt,nt,-1%,nt,nt
COC(=O)[C@@H](NC(=O)c1cc(-c2ccccc2)nc2ccccc12)c1ccccc1,nt,-5%,0%,nt,0%,nt
Nc1cccc2c(N)cccc12,-6%,nt,-1%,-3%,nt,nt
O=C1C=CC2=C3c4cc(O)c(O)cc4C[C@@]3(O)COC2=C1O,nt,-4%,nt,nt,-2%[9.22 µM],nt
Cc1ccc(S(=O)(=O)Nc2ccc(O)c(C(=O)O)c2)c(C)c1,1%,nt,nt,2%,nt,nt
CC1=C(/C=C/C(C)=C/C=C/C(C)=C/C(=O)O)C(C)(C)CCC1,-1%,nt,nt,2%,10µM*,nt
COc1ccc(CNC(=O)C(C#N)c2nc3ccccc3nc2N2CCCC2)cc1 (configuration not stated),nt,?,13µM*,?,?,56%
O=C(c1ccc(S(=O)(=O)N2CCC(c3nc4ccccc4[nH]3)CC2)cc1)N1CCOCC1,2%,0%,nt,0%,-2%,13µM*
CC(C)[C@@H]1O[C@H](/C=C\c2ccccc2)OCC1(C)C,-3%[11.5 µM],-1%[9.17 µM],3%[9.22 µM],0%[11.5 µM],-2%[9.22 µM],nt
